{"source": "the supplement of paper PMC11417369", "note": "± gives the standard deviation of the averaged measurements. Over roughly 25,000 sequences, “ln(normalized median fluorescence intensity)” has its median near 8.6; the highest 2% begin near 10. What follows is part of a selection rich in the highest values, with near analogues and random picks from the rest.", "data": [{"test_system": "PfAP2-EXP AP2 domain (GST-tagged)", "test": "gcPBM binding intensity (ln(normalized median fluorescence intensity)); higher = stronger DNA binding", "summary_of_the_method": "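Binding intensity values are the highest Masliner-normalised natural-log median intensity among replicate spots of either probe orientation. The binding step lasted 1 h in 1× PBS with 1% milk, 0.2 mg/ml BSA, 0.5% salmon testes DNA and 0.03% Triton X-100, using GST-tagged P. falciparum DNA-binding domains expressed in E. coli on an Agilent 4 × 180k array of primer-extended double-stranded 36-bp intergenic genomic probes plus negative controls. Alexa488 anti-GST antibody and a 488 nm scan detected bound protein.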", "values": [{"sequence": "TGTATAATATTTGGTGCACACAAATTAACAACTGTT [CACACA_site9245]", "gcPBM binding intensity (ln)": "9.21 ± 0.32"}, {"sequence": "TAAAAAATTATATTCACACACATACACATATATATA [CACACA_site545]", "gcPBM binding intensity (ln)": "8.54 ± 0.43"}, {"sequence": "TTTTTTTTTTGATGCACACACCTGAACGAGTTAATA [CACACA_site4329]", "gcPBM binding intensity (ln)": "8.83 ± 0.37"}, {"sequence": "ATATATATATATATATGTACACACATCAATCATATT [XGTACX_site4005]", "gcPBM binding intensity (ln)": "10.2 ± 0.54"}, {"sequence": "AACTTACTTGGACATACACACATATATATATATATA [CACACA_site2978]", "gcPBM binding intensity (ln)": "10.2 ± 0.44"}, {"sequence": "ATAGCATATATTTTTTGTACATATGTTATATATATA [XGTACX_site2184]", "gcPBM binding intensity (ln)": "8.96 ± 0.071"}, {"sequence": "ACATACATATATATACGTACATATATATTTATATAT [XGTACX_site5799]", "gcPBM binding intensity (ln)": "8.75 ± 0.34"}, {"sequence": "ATCTCTTATATATTCACACACATATATATAATTATA [CACACA_site1502]", "gcPBM binding intensity (ln)": "8.85 ± 0.42"}, {"sequence": "ATATATATATATATATGTACTAATTAATATTTCGAG [XGTACX_site580]", "gcPBM binding intensity (ln)": "10.2 ± 0.47"}, {"sequence": "TTTTTTTATTATTCTTATATAAAAATTTTTTTTAAT [CACACA_negctrl_site159]", "gcPBM binding intensity (ln)": "8.27 ± 0.45"}, {"sequence": "ATTTGTTACGGACATGCATGCGAATCAGGGTATATA [TGCATGCA_site154]", "gcPBM binding intensity (ln)": "10.1 ± 0.28"}, {"sequence": "CTAAAGTAAATTTAAGCACACACAACGAATTTTTAT [CACACA_site8599]", "gcPBM binding intensity (ln)": "8.65 ± 0.45"}, {"sequence": "TTGTATTATTATGTTGCACACATTTTATATAAAATA [CACACA_site3641]", "gcPBM binding intensity (ln)": "9.06 ± 0.31"}, {"sequence": "TATTTTTATTTTTAAACCATATATATATATATATAT [CACACA_negctrl_site1560]", "gcPBM binding intensity (ln)": "10.3 ± 0.23"}, {"sequence": "TTAAAAAAATATAATACACACCAAAAATATGCACAT [CACACA_site5209]", "gcPBM binding intensity (ln)": "8.85 ± 0.35"}, {"sequence": "TTTCTTATTTTGGATTGTACGTATATTTTTCATTTT [XGTACX_site224]", "gcPBM binding intensity (ln)": "8.93 ± 0.38"}, {"sequence": "AAAATTTATATAAGCACACAAATATATATTTATATC [CACACA_site3291]", "gcPBM binding intensity (ln)": "8.55 ± 0.47"}, {"sequence": "AAAAAAAAAAAGAAGGGTACATATTATATATAATAT [XGTACX_site6204]", "gcPBM binding intensity (ln)": "8.59 ± 0.48"}, {"sequence": "ATATACATATATATATGTACTTATTTATTTATTTAT [XGTACX_site2532]", "gcPBM binding intensity (ln)": "8.56 ± 0.26"}, {"sequence": "TACAATTCGTAATACACACACATATAAATAAATATT [CACACA_site7720]", "gcPBM binding intensity (ln)": "8.44 ± 0.38"}, {"sequence": "ACACAAGCACACAAATGTACATATATATATATATAT [XGTACX_site5146]", "gcPBM binding intensity (ln)": "10.2 ± 0.13"}, {"sequence": "TCATGGAATATTTAAAGTACAAAAAGTGTTCTTTAC [XGTACX_site715]", "gcPBM binding intensity (ln)": "8.21 ± 0.3"}, {"sequence": "ATTACAAAAAAAAAAAAAAAAAAAAAAAAAAAAAAA [CACACA_negctrl_site448]", "gcPBM binding intensity (ln)": "7.95 ± 0.33"}, {"sequence": "CGCATACACGGACACACACACACATATATATATATA [CACACA_site4520]", "gcPBM binding intensity (ln)": "10.1 ± 0.34"}, {"sequence": "AAAAAAAAAAGACACACACACATATAAATATAAATA [CACACA_site6899]", "gcPBM binding intensity (ln)": "8.75 ± 0.38"}, {"sequence": "TTTTTTTTTTTTTTTTATTTATATATATATATATAT [CACACA_negctrl_site582]", "gcPBM binding intensity (ln)": "9.98 ± 0.23"}, {"sequence": "CATATACACGAACACACACACATATAAATAAATATA [CACACA_site6379]", "gcPBM binding intensity (ln)": "8.73 ± 0.46"}, {"sequence": "ATATATATATATATATGTACACATTAATGTTTTTTT [XGTACX_site167]", "gcPBM binding intensity (ln)": "10.4 ± 0.24"}, {"sequence": "AGAAATGAAATATACACACATACATATATACATATA [CACACA_site4033]", "gcPBM binding intensity (ln)": "8.49 ± 0.27"}, {"sequence": "TTTTATTTATTTTATTGTACATATATAAAACTATGA [XGTACX_site3476]", "gcPBM binding intensity (ln)": "8.57 ± 0.42"}, {"sequence": "GATGCTAAAATTTATACACACAAAAAAAAAAAATTC [CACACA_site3284]", "gcPBM binding intensity (ln)": "8.47 ± 0.46"}, {"sequence": "TATACATATTATATATGTACACATATTATATGTATA [XGTACX_site5851]", "gcPBM binding intensity (ln)": "8.27 ± 0.15"}, {"sequence": "ATATATATATATATATGTACATATTTTTAATTATAA [XGTACX_site7444]", "gcPBM binding intensity (ln)": "9.86 ± 0.13"}, {"sequence": "ATATAAAAAAAAAATTGTACAAAAATATATACATAT [XGTACX_site469]", "gcPBM binding intensity (ln)": "8.53 ± 0.42"}, {"sequence": "ATAAAAAAAAAAAAAAGTACACATATAAAAGTATTG [XGTACX_site8265]", "gcPBM binding intensity (ln)": "8.42 ± 0.41"}, {"sequence": "GACCATGTTAACAAAGCATGCATCTCTATATGTTTA [TGCATGCA_site358]", "gcPBM binding intensity (ln)": "8.87 ± 0.49"}, {"sequence": "ATAACAAAATAATAATGTACGTATAAATATAATTTA [XGTACX_site6049]", "gcPBM binding intensity (ln)": "8.57 ± 0.4"}, {"sequence": "TTTTTTTTGTATTAATGTACATATAACTTTTTTTTT [XGTACX_site7903]", "gcPBM binding intensity (ln)": "8.48 ± 0.47"}, {"sequence": "TATTTATTCTCCAACACACACACATATATTTATATA [CACACA_site7376]", "gcPBM binding intensity (ln)": "8.69 ± 0.53"}, {"sequence": "ATATATATATATATATGTACATACATATTGTTTGGT [XGTACX_site2284]", "gcPBM binding intensity (ln)": "10.3 ± 0.76"}, {"sequence": "CATATATAATAATATTGTACATATATAATAATAATA [XGTACX_site3338]", "gcPBM binding intensity (ln)": "8.4 ± 0.35"}, {"sequence": "ATATATATATATATATGTACTGAATAAAGAACAAAA [XGTACX_site5400]", "gcPBM binding intensity (ln)": "10.1 ± 0.42"}, {"sequence": "AAATCGAACAAATTATGTACTAAAAAAAAAATTTAT [XGTACX_site6399]", "gcPBM binding intensity (ln)": "8.39 ± 0.4"}, {"sequence": "TGCTACATTTTATGTACACACATATACAGATATATA [CACACA_site4646]", "gcPBM binding intensity (ln)": "8.42 ± 0.26"}, {"sequence": "TCGGGAGGGGGGAAGCGTACATATATAAAATTATTA [XGTACX_site4683]", "gcPBM binding intensity (ln)": 10.4}, {"sequence": "TTTAAAAATTTGATCAAACACACGTTGCATAAATTA [CACACA_site3945]", "gcPBM binding intensity (ln)": "8.87 ± 0.47"}, {"sequence": "AATAACCACGGACACACACACATATATATATATATA [CACACA_site5873]", "gcPBM binding intensity (ln)": "10.2 ± 0.46"}, {"sequence": "AAAATTGTTATTTTATGTACTTATATTTATTTATTT [XGTACX_site3478]", "gcPBM binding intensity (ln)": "8.53 ± 0.27"}, {"sequence": "ATAATATTAGTAAACACACTCAAATTATATATGATA [CACACA_site5721]", "gcPBM binding intensity (ln)": "8.28 ± 0.59"}, {"sequence": "AATACATACATACATACATGCATATATATATATATA [TGCATGCA_site462]", "gcPBM binding intensity (ln)": "10.2 ± 0.14"}, {"sequence": "TATATATATATATGTGCACACATAATAAAAAAAAAA [CACACA_site3830]", "gcPBM binding intensity (ln)": "10.32 ± 0.064"}, {"sequence": "TTTTTTTTTTTTTATTGTACATACTTTTAAATATAT [XGTACX_site4303]", "gcPBM binding intensity (ln)": "8.55 ± 0.59"}, {"sequence": "TGACCGTTTTAAGAGTGTACAAAAAAAAAAAAAAAA [XGTACX_site4141]", "gcPBM binding intensity (ln)": "8.21 ± 0.43"}, {"sequence": "ATATATCATGAACCTTGTACGTATATATATATATAT [XGTACX_site239]", "gcPBM binding intensity (ln)": "10.2 ± 0.23"}, {"sequence": "ATATATATATATATATGTACATATGTATGTGTTTGT [XGTACX_site397]", "gcPBM binding intensity (ln)": "9.93 ± 0.42"}, {"sequence": "AAAAAAAAAAAAAACACACATACATACATACATATA [CACACA_site4121]", "gcPBM binding intensity (ln)": "8.55 ± 0.16"}, {"sequence": "AATCGATAACAATGTAGTACCAGAAAAATAAATATT [XGTACX_site8501]", "gcPBM binding intensity (ln)": "8.99 ± 0.3"}, {"sequence": "ATATATGCATATATATGTACATATATATATATATAT [XGTACX_site7403]", "gcPBM binding intensity (ln)": "9.93 ± 0.4"}]}]}
